Source: the supplement of paper PMC8728848
The sample as a whole holds a higher share of the strongest signals than the screen did.

Assays:
Assay in all cases: glycan array binding signal (z-score within array); higher = stronger binding
Details in all cases: glycan notation: IUPAC condensed, linker removed
[1] = molecular target: Gal(b1-4)GlcNAc(b1-3)[GlcNAc(b1-6)]Gal(b1-4)GlcNAc
In short: (§1)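 The Consortium for Functional Glycomics database supplied 3228 glycan arrays, of which those lacking an available protein sequence were dropped. The binding signal, a within-array Z-score, was averaged across arrays of the same protein sequence and across linkers. Negative scores can be read as non-binding.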

[2] = molecular target: Gal(b1-4)GlcNAc(b1-6)[Gal(b1-4)GlcNAc(b1-3)]GalNAc
In short: as §1

[3] = molecular target: Gal3S(b1-4)[Fuc(a1-3)]GlcNAc6S
In short: as §1

[4] = molecular target: Gal6P(b1-4)GlcNAc
In short: as §1

[5] = molecular target: GalNAc(b1-3)Gal(a1-6)Gal(b1-4)Glc
In short: as §1

[6] = molecular target: GalNAc(b1-4)GlcNAc
In short: as §1

[7] = molecular target: GalNAc(b1-4)GlcNAc(b1-2)Man(a1-3)[GalNAc(b1-4)GlcNAc(b1-2)Man(a1-6)]Man(b1-4)GlcNAc(b1-4)GlcNAc
In short: as §1

[8] = molecular target: GalNAc4S6S(b1-4)GlcNAc
In short: as §1

[9] = molecular target: Glc(a1-6)Glc(a1-6)Glc(a1-6)Glc
In short: as §1

[10] = molecular target: GlcA(b1-3)GlcNAc
In short: as §1

[11] = molecular target: GlcNAc(b1-3)Gal(b1-4)GlcNAc(b1-2)Man(a1-3)[GlcNAc(b1-3)Gal(b1-4)GlcNAc(b1-2)Man(a1-6)]Man(b1-4)GlcNAc(b1-4)GlcNAc
In short: as §1

[12] = molecular target: GlcNAc(b1-3)Gal(b1-4)GlcNAc(b1-3)Gal(b1-4)GlcNAc(b1-3)Gal(b1-4)GlcNAc(b1-2)[GlcNAc(b1-3)Gal(b1-4)GlcNAc(b1-3)Gal(b1-4)GlcNAc(b1-3)Gal(b1-4)GlcNAc(b1-6)]Man(a1-6)[GlcNAc(b1-3)Gal(b1-4)GlcNAc(b1-3)Gal(b1-4)GlcNAc(b1-3)Gal(b1-4)GlcNAc(b1-2)Man(a1-3)]Man(b1-4)GlcNAc(b1-4)[Fuc(a1-6)]GlcNAc
In short: as §1

[13] = molecular target: GlcNAc(b1-6)Gal(b1-4)GlcNAc
In short: as §1

[14] = molecular target: Man(a1-3)[Man(a1-6)]Man(b1-4)GlcNAc(b1-4)GlcNAc
In short: as §1

[15] = molecular target: Man(a1-3)[Man(a1-6)]Man(b1-4)GlcNAc(b1-4)[Fuc(a1-6)]GlcNAc
In short: as §1

[16] = molecular target: MurNAc(b1-4)GlcNAc
In short: as §1

[17] = molecular target: Neu5Ac(a2-3)Gal(b1-3)GalNAc
In short: as §1

[18] = molecular target: Neu5Ac(a2-3)Gal(b1-3)GlcNAc(b1-2)Man(a1-3)[Neu5Ac(a2-3)Gal(b1-3)GlcNAc(b1-2)Man(a1-6)]Man(b1-4)GlcNAc(b1-4)GlcNAc
In short: as §1

[19] = molecular target: Neu5Ac(a2-3)Gal(b1-4)GlcNAc(b1-2)[Neu5Ac(a2-3)Gal(b1-4)GlcNAc(b1-6)]Man(a1-6)[Neu5Ac(a2-3)Gal(b1-4)GlcNAc(b1-2)Man(a1-3)]Man(b1-4)GlcNAc(b1-4)GlcNAc
In short: as §1

[20] = molecular target: Neu5Ac(a2-3)Gal(b1-4)GlcNAc(b1-3)Gal(b1-4)GlcNAc
In short: as §1

[21] = molecular target: Neu5Ac(a2-3)Gal(b1-4)GlcNAc(b1-3)Gal(b1-4)GlcNAc(b1-3)Gal(b1-4)GlcNAc(b1-2)Man(a1-3)[Neu5Ac(a2-3)Gal(b1-4)GlcNAc(b1-3)Gal(b1-4)GlcNAc(b1-3)Gal(b1-4)GlcNAc(b1-2)Man(a1-6)]GalNAc
In short: as §1

[22] = molecular target: Neu5Ac(a2-6)Gal(b1-4)GlcNAc(b1-2)Man(a1-3)[GlcNAc(b1-4)][Neu5Ac(a2-6)Gal(b1-4)GlcNAc(b1-2)Man(a1-6)]Man(b1-4)GlcNAc(b1-4)GlcNAc
In short: as §1

[23] = molecular target: Neu5Ac(a2-6)Gal(b1-4)GlcNAc(b1-2)[Neu5Ac(a2-6)Gal(b1-4)GlcNAc(b1-4)]Man(a1-3)[GlcNAc(b1-4)][Neu5Ac(a2-6)Gal(b1-4)GlcNAc(b1-4)Man(a1-6)]Man(b1-4)GlcNAc(b1-4)GlcNAc
In short: as §1

[24] = molecular target: Neu5Ac(a2-6)Gal(b1-4)GlcNAc6S
In short: as §1

[25] = molecular target: Neu5Ac(a2-8)Neu5Ac(a2-8)Neu5Ac(a2-3)Gal(b1-4)Glc
In short: as §1

B1: GS13971A-bth-447-22-447 (Bacteroides thetaiotaomicron) (protein)
chain: EDVDNERSKGMFSASQSGFSTIEVYDLGPLNKIDLSIAKAGLEDTGGTVTFSVEQSLLDSLNNADGTSYQLLPPECYTIENATYSVSPGGDRRVTGGSLVYDPHKIYNLCGFDELKYVLPLRVSSTGTPMNSDRTATLYGFIVKEAIVRLASTGGDFVVEGGTTTSPMNLDTEISFENEWDLTTSFATKGADYVDNYNSANSTYYIPLPSDFYTLPDVTIAKGKTTGGSAISLLGETLPPGNYLLPVSLGGLSGQGDASINIDKETVANYFVIKQGGPINRDHWTVTANTEEKTGEVSAAYPHNGQTISLIDGEINTFWHSKWQGGEVAPPYEIILDMGKENSVSQLGLIARQNALTSMNLEIYAGDDGETWNLIGKYFFDGSIKTEQMVPVKACDARWIRIYIPTLGSGSSVGHLAEIYVYGTDK
glycan array binding signal (z-score) [1]: 0.129 | glycan array binding signal (z-score) [2]: -0.463 | glycan array binding signal (z-score) [3]: 0.338 | glycan array binding signal (z-score) [4]: -0.674 | glycan array binding signal (z-score) [5]: -0.007 | glycan array binding signal (z-score) [6]: 2.92 | glycan array binding signal (z-score) [7]: 5.75 | glycan array binding signal (z-score) [8]: -0.217 | glycan array binding signal (z-score) [9]: 0.028 | glycan array binding signal (z-score) [10]: -0.782 | glycan array binding signal (z-score) [11]: -0.725 | glycan array binding signal (z-score) [12]: 2.94 | glycan array binding signal (z-score) [13]: 2.1 | glycan array binding signal (z-score) [14]: 0.252 | glycan array binding signal (z-score) [15]: -0.859 | glycan array binding signal (z-score) [16]: -0.36 | glycan array binding signal (z-score) [17]: 0.032 | glycan array binding signal (z-score) [18]: -0.673 | glycan array binding signal (z-score) [19]: 1.47 | glycan array binding signal (z-score) [20]: 1.45 | glycan array binding signal (z-score) [21]: 2.81 | glycan array binding signal (z-score) [22]: 0.18 | glycan array binding signal (z-score) [23]: -1.25 | glycan array binding signal (z-score) [24]: -1.24 | glycan array binding signal (z-score) [25]: 1.11
